Assay outcomes as filed in PubChem BioAssay.
A selection: hits, their analogues and other compounds. The true share with any hit is near 1.4%.
Glioma ERSR ind: induces the endoplasmic reticulum stress response in human glioma cells; AID 602332; Potency, µM, inactives show at the top dose activation, most hits filed as activators; 0.02% of 420,000 active; U87-MG GRP78 promoter luciferase reporter, 16 h; further: potency means the concentration at half of the fitted maximal effect; series mostly up to about 76 µM; % of control where 0% means no effect; nearly all actives have a fitted effect of over 35% in size
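Stably transfected U87-MG glioma cells carrying a GRP78-based luciferase sensor; 16 h compound incubation. Luminescence end-point read 10 min after Bright-Glo addition at room temperature.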
KCNH2 WT inh: blocks the wildtype human KCNH2 potassium channel; Q12809; U2OS, BacMam KCNH2, thallium flux FluxOr; active compounds read low; activity change, % at 1.84 µM; 0.37% of 340,000 active; AID 720551;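 active means maximum activity change below -70%; inconclusive means maximum activity change between -70% and -50%; inactive means maximum activity change above -50%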; further: on the % scale 0 is the no-effect control and ±100 the full control effect
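U2OS cells were transduced with wild-type KCNH2 virus (2.03 x 10^8 / mL) for 4 h at room temperature, then cultured overnight at 37 C. Thallium flux was read with FluxOr dye. Rate constants were normalized to DMSO controls.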
PTHR1 agonist: agonists of human PTHR1 parathyroid hormone receptor. HEK293 GP2 PTHR1 cells, GloSensor cAMP luminescence, 1 h. 0.075% of 410,000 active. Potency, µM (top dose mostly 115 µM), without a hit: at the highest dose activation, hits mostly activators. Q03431; further: potency means the concentration at half of the fitted maximal effect; nearly all actives have a fitted effect of over 55% in size
Target sequence (Q03431 whole entry, looked up): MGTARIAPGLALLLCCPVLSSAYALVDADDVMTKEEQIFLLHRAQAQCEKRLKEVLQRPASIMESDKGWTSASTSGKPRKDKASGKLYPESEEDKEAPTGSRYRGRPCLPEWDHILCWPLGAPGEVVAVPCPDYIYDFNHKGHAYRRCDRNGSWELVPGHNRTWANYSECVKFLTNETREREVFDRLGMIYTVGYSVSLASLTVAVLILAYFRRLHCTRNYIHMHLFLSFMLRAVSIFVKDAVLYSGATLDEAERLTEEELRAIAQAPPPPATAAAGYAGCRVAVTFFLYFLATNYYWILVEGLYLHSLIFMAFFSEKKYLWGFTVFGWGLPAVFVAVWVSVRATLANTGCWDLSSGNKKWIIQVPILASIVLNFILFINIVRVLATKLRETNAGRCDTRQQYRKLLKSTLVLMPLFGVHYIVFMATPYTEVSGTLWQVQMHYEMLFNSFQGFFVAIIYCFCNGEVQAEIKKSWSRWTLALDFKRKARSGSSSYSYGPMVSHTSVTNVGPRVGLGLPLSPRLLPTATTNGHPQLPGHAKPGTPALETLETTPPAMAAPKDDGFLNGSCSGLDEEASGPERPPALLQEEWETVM
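HEK-293-derived GP2 cells expressing PTHR1 and a GloSensor cAMP reporter, 3,000/well, plated overnight, given luciferin plus IBMX (each 0.5 mM as added) for 1 h at 37 °C, then compound for 1 h at 37 °C. Luminescence was read after 15 min at room temperature.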
RXFP1 agonist: RXFP1 (human) receptor agonism; 0.3% of 370,000 active; Q9HBX9; Potency, µM (series often up to 57.5 µM), for inactives: top-dose activation, most hits filed as activators; HEK293T-RXFP1 cAMP TR-FRET, 30 min; response scale: percent of porcine relaxin response, buffer zero; further: potency means the concentration at half of the fitted maximal effect; on the % scale 0 is the no-effect control and ±100 the full control effect; nearly all actives have a fitted effect of over 60% in size
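HEK293T cells stably expressing RXFP1 were pretreated with the PDE4 inhibitor Ro 20174, exposed to compounds for 30 min at 37C, lysed, and cAMP was read by TR-FRET. Data normalized to buffer (basal) and 29 nM porcine relaxin (100%).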
KCNH2 3.1 inh: blocks the human KCNH2 3.1 channel isoform | U2OS KCNH2 3.1, thallium flux FluxOr; active compounds read low | activity change, % (tested at about 1.8 µM) | 0.95% of 340,000 active | AID 720553;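 active means maximum activity change below -70%; inconclusive means maximum activity change from -70% to -50%; inactive means maximum activity change above -50%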;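 further: thallium influx rate constant from kinetic fluorescence after stimulation buffer; on the % scale 0 is the no-effect control and ±100 the full control effect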
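Thallium flux read-out: FluxOr dye with Red40 quencher in HBSS/HEPES, 45 min at RT. Rate constants from kinetic reads were normalized to positive and negative DMSO controls. Cells: U2OS virally expressing the 3.1 isoform.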
RXFP1 antagonist: RXFP1 (human) relaxin receptor antagonism; 0.59% of 350,000 active; activity change, negative = inhibition, % at 57.5 µM; HEK293-RXFP1, relaxin-stimulated cAMP HTRF, 30 min; active compounds read low;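 active means activity change of -60% or lower, but not beyond a set lower limit; inconclusive means change between -60% and -40%, or beyond the set limit; inactive means change above -40%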; further: on the % scale 0 is the no-effect control and ±100 the full control effect
* hit, by the source's call; [ ] = dose if it differs, or a comment. Unless noted, the call rests on the fitted dose curve; in most records, active means well fitted curve in the direction sought with a large enough effect; inconclusive means small, poorly fitted or top-dose-only effect, or another doubt; inactive means no such curve, though single readings can be large; an effect the other way counts as inactive or inconclusive.

What do the screens show for `COc1ccc(-c2nc3ccc(NS(=O)(=O)c4ccc(C)cc4)cc3o2)cc1`?
PTHR1 agonist: -28%; RXFP1 agonist: 1%; RXFP1 antagonist: 1

How did Cc1cccc(CNC(=O)C2CCN(c3nc4ccc(Cl)cc4[nH]3)CC2)c1 do in these assays?
Glioma ERSR ind: 0%; PTHR1 agonist: -16%; RXFP1 agonist: 5%; RXFP1 antagonist: -72*

What do the screens show for `COc1cccc(CNC(=O)C2CCC(CNS(=O)(=O)c3ccc4c(c3)CCCC(=O)N4)CC2)c1` (stereo unspecified)?
Glioma ERSR ind: -1%; PTHR1 agonist: inactive; RXFP1 agonist: 0%

Results for CCC(=O)c1ccc(OC(=O)Cc2ccc(OC)cc2)cc1 ?
Glioma ERSR ind: -1%; KCNH2 WT inh: -12; PTHR1 agonist: inactive; RXFP1 agonist: -1%; KCNH2 3.1 inh: -22; RXFP1 antagonist: -113*

How did CCC(C)Sc1cc(-c2nc3cc(C)ccn3c2NC2CCCCC2)ccc1OC (stereo unspecified) do in these assays?
Glioma ERSR ind: 1%; KCNH2 WT inh: 38; PTHR1 agonist: -44%; KCNH2 3.1 inh: -5

How did CC(=O)c1cccc(CN2CCC(C(=O)Nc3ccc(-c4cccc(C)c4)cc3)CC2)c1 do in these assays?
Glioma ERSR ind: -4%; KCNH2 WT inh: -13; PTHR1 agonist: -17%; RXFP1 agonist: 0%; KCNH2 3.1 inh: -101*; RXFP1 antagonist: -14

How did COc1cc(C(C)=O)ccc1OCC(O)CN1CCN(c2ccc(F)cc2)CC1 (stereo unspecified) do in these assays?
Glioma ERSR ind: 2%; KCNH2 WT inh: 7; PTHR1 agonist: inactive; RXFP1 agonist: 3%; KCNH2 3.1 inh: -16; RXFP1 antagonist: -14

Results for Cn1c(SCC(=O)NC2CCCCC2)nnc1-c1cccc(N)c1 ?
Glioma ERSR ind: -2%; KCNH2 WT inh: 4; PTHR1 agonist: -13%; RXFP1 agonist: 1%; KCNH2 3.1 inh: -3; RXFP1 antagonist: -6

What do the screens show for `Cc1cccc2c1-c1sc(C(=O)Nc3ccccc3N3CCN(C)CC3)cc1CO2`?
Glioma ERSR ind: -7%; KCNH2 WT inh: -17; PTHR1 agonist: -12%; RXFP1 agonist: 8%; KCNH2 3.1 inh: -71*; RXFP1 antagonist: -9

How did CCOc1ccc2nc(N3CCCC(C(=O)NCc4ccccc4Cl)C3)sc2c1 (stereo unspecified) do in these assays?
Glioma ERSR ind: 2%; PTHR1 agonist: inactive; RXFP1 agonist: -1%; RXFP1 antagonist: -28

Results for O=C(NCCCn1ccnc1)Nc1cccc(Cl)c1 ?
Glioma ERSR ind: -2%; KCNH2 WT inh: 2; PTHR1 agonist: inactive; RXFP1 agonist: 0%; KCNH2 3.1 inh: 8; RXFP1 antagonist: 8

How did CCC(C)[C@H](N)c1cn([C@@H](Cc2cc3ccccc3[nH]2)C(=O)N2CCNCC2)nn1 (stereo partly specified) do in these assays?
Glioma ERSR ind: -5%; KCNH2 WT inh: -252*; PTHR1 agonist: -3%; RXFP1 agonist: -3%; KCNH2 3.1 inh: 42

What do the screens show for `Cc1ccc(Nc2nc(Cl)nc(NC(C)(C)C)n2)cc1`?
Glioma ERSR ind: 3%; KCNH2 WT inh: -10; PTHR1 agonist: -32%; RXFP1 agonist: 0%; KCNH2 3.1 inh: -5; RXFP1 antagonist: -71*

What do the screens show for `CCC1CCC(N2CCN(c3ccc([N+](=O)[O-])cc3)CC2)CC1` (stereo unspecified)?
Glioma ERSR ind: -4%; KCNH2 WT inh: -124*; PTHR1 agonist: -36%; RXFP1 agonist: -1%; KCNH2 3.1 inh: -101*; RXFP1 antagonist: -16

What do the screens show for `COc1ccc(/C=N/NC(=O)c2cccnc2)cc1CN1CCN(c2ccc(F)cc2)CC1`?
Glioma ERSR ind: 0%; KCNH2 WT inh: -18; PTHR1 agonist: -10%; RXFP1 agonist: -1%; KCNH2 3.1 inh: -80*; RXFP1 antagonist: 2
